Experimental data: the supplement of paper PMC6555819

Columns and labels:
Test in all cases: PBM binding z-score (relative to random genomic background probes); higher = stronger binding; sequences stand for … in GC…GCGATTGACAGCGTAGAATGAAGG
[1] = system: PPARg:RXRa DBDmut IVT, anti-RXR (DBD mutation: RXRa K156A/R161A, NR concentration 270 nM, RXRa partner concentration 90 nM)
Method in brief: (§1)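 Scanned fluorescence from custom Agilent 4×180K protein-binding microarrays was regression-normalized. Binding z-scores use random background probes as reference. Ligand-free nuclear receptor dimers were incubated on the arrays for 1 h and detected with antibodies against each partner (one per run).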

[2] = system: PPARg:RXRa IVT, anti-PPARg (NR concentration 270 nM, RXRa partner concentration 90 nM)
Method in brief: as §1

[3] = system: PPARg DBDmut:RXRa IVT, anti-PPARg (DBD mutation: PPARg1 K132A/R137A, NR concentration 270 nM, RXRa partner concentration 90 nM)
Method in brief: as §1

[4] = system: PPARg DBDmut IVT, anti-PPARg (DBD mutation: PPARg1 K132A/R137A, NR concentration 270 nM)
Method in brief: as §1

[5] = system: PPARg homodimer (NR concentration 180 nM)
Method in brief: as §1

[6] = system: PXR:RXRa (NR concentration 270 nM, RXRa partner concentration 90 nM)
Method in brief: as §1

[7] = system: PXR homodimer (NR concentration 270 nM)
Method in brief: as §1

[8] = system: RARa:RXR (NR concentration 270 nM, RXRa partner concentration 90 nM)
Method in brief: as §1

[9] = system: RARa homodimer (NR concentration 270 nM)
Method in brief: as §1

[10] = system: RARb:RXRa (NR concentration 270 nM, RXRa partner concentration 90 nM)
Method in brief: as §1

Sequence | PBM binding z-score [1] | PBM binding z-score [2] | PBM binding z-score [3] | PBM binding z-score [4] | PBM binding z-score [5] | PBM binding z-score [6] | PBM binding z-score [7] | PBM binding z-score [8] | PBM binding z-score [9] | PBM binding z-score [10]
ACTCAAAGTTCACTAGGTAACGTAAGATTCAGCT | 3.09 | 4.19 | 1.81 | 1.14 | 3.86 | 4.2 | 3.09 | 3.17 | 3.01 | 4.95
GGAACGAGGGCAAGTTGATAGGAGAGTTTGATGG | 3.49 | 2.69 | -0.522 | 0.0128 | 0.664 | 0.817 | 1.15 | 0.165 | -0.204 | 2.63
TAGCCTAGGTCATTGGGCCAGTACAGTACGCATC | 2.86 | 3.89 | -0.0279 | 0.0815 | 1.12 | 1.71 | -0.112 | 2.12 | -0.528 | 3.67
GATACAGGGTCAGCTAGAGGCCAGAGCATGGAAA | 1.04 | 2.15 | 0.0195 | -0.294 | 1.76 | 2.88 | -0.095 | 4.33 | -0.0795 | 4.16
GCTGCTAGTTCAGGTTGGTCAGCTAACGGGTACG | -0.103 | -0.56 | -0.826 | -0.845 | -0.918 | -0.166 | 0.0964 | -0.23 | -0.341 | 1.01
CGTCCAAGGTCAGAGAAGTCAGTGAATGCCGAGT | 2.46 | 2.18 | -0.292 | -0.903 | 1.38 | 2.55 | 0.728 | 2.86 | 0.262 | 4.68
GCTAGTTGGTCACTAAAAGGTCACACACCGGTCG | 1.75 | 3.25 | -0.266 | -0.384 | 4.15 | 5.01 | 1.59 | 5.91 | 1.48 | 4.49
TCAGACAGGTGCAGGTAACTCAGGTACGCAGTCG | 1.83 | -0.017 | -0.24 | -0.576 | -0.207 | 0.426 | -0.203 | 0.659 | -0.372 | 0.311
AACACAGGGTCACTAGGCCAGAGTAGGTACGAAT | 3.35 | 5.16 | 3.43 | 0.694 | 5.13 | 3.16 | 0.347 | 4.14 | 0.685 | 4.19
TCTAGCACGCCAGAGGGTCACTCAAGAGGTACGG | 0.507 | 0.0659 | -0.875 | -0.824 | 0.566 | 1.56 | -0.773 | 2.37 | -0.679 | 2.04
ATCTCTAGGTAAAGCTAGTTCAGTGAATGCAAAT | 2.03 | 1.83 | 0.606 | 0.732 | 0.371 | 1.07 | 0.241 | 0.383 | 0.278 | 0.0194
TAGCCTAGGTCATTCAGGGGCCAGTATCGAAAGC | 1.77 | 2.83 | 0.988 | -0.403 | 1.28 | 2.47 | 0.344 | 3.36 | -0.599 | 3.67
